Assay results reported in PMC13541613, “GHT-SELEX demonstrates unexpectedly high intrinsic sequence specificity and complex DNA binding of many human transcription factors”.

Each sequence was assayed against ZNF721 DBD2 (Homo sapiens, UniProt Q8TF20-2 395-923) (assay: HT-SELEX; 20 mM HEPES pH 7, 140 mM KCl, 5 mM NaCl, 1 mM K2HPO4, 2 mM MgSO4, 100 uM EGTA, ZnSO4, 0.1% Tween20; room temperature, 1 h; high values mean tight binding). Settings: protein: ivt; tags: eGFP (N-terminal); dsDNA, one strand shown.
ZNF721 DBD2, sequence (Q8TF20 383-911): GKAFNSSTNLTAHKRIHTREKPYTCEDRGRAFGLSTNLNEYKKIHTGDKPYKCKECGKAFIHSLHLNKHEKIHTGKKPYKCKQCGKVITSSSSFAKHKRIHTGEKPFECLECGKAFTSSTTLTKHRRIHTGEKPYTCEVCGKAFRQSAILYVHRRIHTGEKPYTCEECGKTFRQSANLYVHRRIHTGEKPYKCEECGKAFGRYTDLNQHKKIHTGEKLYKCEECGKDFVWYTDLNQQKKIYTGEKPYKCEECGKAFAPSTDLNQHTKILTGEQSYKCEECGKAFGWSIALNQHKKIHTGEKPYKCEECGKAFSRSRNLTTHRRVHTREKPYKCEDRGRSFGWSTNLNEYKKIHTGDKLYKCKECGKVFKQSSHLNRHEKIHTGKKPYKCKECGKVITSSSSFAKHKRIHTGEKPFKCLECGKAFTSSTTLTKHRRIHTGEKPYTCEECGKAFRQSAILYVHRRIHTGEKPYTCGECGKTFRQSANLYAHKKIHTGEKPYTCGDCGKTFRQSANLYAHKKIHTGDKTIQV
In short: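 A tagged transcription factor, either full-length or its DNA-binding-domain fragment, was made in HEK293 lysate or cell-free extract, immobilised on beads and incubated with a randomized 40-base DNA library for 1 h at room temperature in HEPES/KCl low-stringency buffer containing Tween20. Washed beads were heat-eluted, and the bound DNA was PCR-amplified over successive cycles and Illumina-sequenced at ~3 million 60 bp reads per sample. The binding signal is the relative k-mer count in selected reads, where a higher value means tighter binding.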

Sequence	binding signal [relative 10-mer count]
CCGCCCGCCC	0.00192
AAAAAAGGTA	0.0674
AGGGTGGGTG	0.00515
CCCGCCCCCC	0.0018
AGCAGTACCA	0.0533
CCCCCCCCTC	0.00324
CCCGCCCTCC	0.0018
AAAAGCATAC	0.039
CCCGCCCCTC	0.00144
ACCTCCCCAC	0.0036
CCCACACCCA	0.00455
AAAGAAGCTA	0.00132
AAAAGCGTAC	0.0176
ACCGCCCCCC	0.00132
AAAAAGAGCA	0.0193
CAGCGTATCC	0.648
CGCTTCATAC	0.0012
CCCACCCGAC	0.00479
CAAAAAAAAG	0.108
CCCCAACCCA	0.00384

Sequence	binding signal [relative 10-mer count]
CCCACCCCGC	0.00336
CCCCTCCCTC	0.00336
CCCCACTCCC	0.00216
CCGCCCACCC	0.0018
GCCCCACCAC	0.00743
CCCCTCCCCA	0.00455
CCCACCCCGA	0.00192
CCCCCGCCGC	0.00168
ACCCTCCCCA	0.00515
CAAAAAAACA	0.263
CCGCCCCCAC	0.0036
CCAACCCACC	0.00395
CCACCCCACG	0.00491
AGGGTTTCCA	0.201
CGCCCACCAC	0.00384
CCCCTTCCCC	0.00192
CCCCCCCTCC	0.00336
CCATCCCACC	0.00575
GGTGGGGGGA	0.00407
CAAAAAAGCA	0.17
